Experimental data published in PubChem BioAssay (EPA / NIEHS).
Records with an inconclusive call do not appear. Activity calls are given as the source filed them. The calls were made as follows, unless noted: active = hit-call score of the fitted dose curve at least 0.9, where 1 is the maximum; inactive = score below 0.9.

Legend:
[1] = biological target: Retinoic acid receptor RXR-alpha (Homo sapiens) (UniProt P19793); test: OT_NURR1_NURR1RXRa_1440: Odyssey Thera (OT) 24-hour HEK293T Protein Complementation Assay for Nurr1/retinoid X receptor (RXR) (AID 2283386; active = hit-call score of the fitted dose curve at least 0.9, where 1 is the maximum)
Procedure, shortened: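 HEK293T cells were dosed with compound and read 24 h later by fluorescence intensity in a protein-fragment complementation format, where Nurr1–RXRα interaction reconstitutes a split reporter. Activity was fitted as gain of signal relative to DMSO baseline.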

[2] = biological target: Peroxisome proliferator-activated receptor gamma (Homo sapiens) (UniProt P37231); test: OT_PPARg_PPARgSRC1_0480: Odyssey Thera (OT) 8-hour Protein-Complementation Assay for Peroxisome Proliferator-activated Receptor Gamma / SRC-1 Co-activator (AID 2283387; active = hit-call score of the fitted dose curve at least 0.9, where 1 is the maximum)
Procedure, shortened: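 Protein-fragment complementation of split Venus YFP reports PPARg/SRC-1 interaction in HEK293T (transfected 48 h before treatment), exposed 8 h. Readout: N/C fluorescence ratio at 488 nm from imaging, Draq5 for segmentation, positive fit relative to DMSO.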

[3] = biological target: Peroxisome proliferator-activated receptor gamma (Homo sapiens) (UniProt P37231); test: OT_PPARg_PPARgSRC1_1440: Odyssey Thera (OT) 24-hour Protein-Complementation Assay for Peroxisome Proliferator-activated Receptor Gamma/ SRC-1 Co-activator (AID 2283388; active = hit-call score of the fitted dose curve at least 0.9, where 1 is the maximum)
Procedure, shortened: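 HEK293T transiently transfected with PPARg/SRC-1 split-Venus YFP fusions 48 h before dosing, then treated 24 h at 37C. Fixed cells imaged; nuclear/cytoplasmic 488 nm fluorescence ratio, gain of signal versus DMSO.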

[4] = CEETOX_H295R_11DCORT: CeeTox H295R High-throughput Steroidogenesis Assay for 11-Deoxycortisol (11DCORT) (AID 2283432); settings: actives raise or lower the signal;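 as to AC50: 11-deoxycortisol secreted into the medium measured by LC-MS/MS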
Procedure, shortened: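 Human adrenal H295R cells were prestimulated with 10 uM forskolin for 48 h, then exposed to test chemical (0.1% DMSO final) for 48 h. Medium 11-deoxycortisol was quantified by MTBE extraction and HPLC-MS/MS; bidirectional fitting relative to DMSO.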

[5] = CEETOX_H295R_OHPREG: CeeTox H295R High-throughput Steroidogenesis Assay for OH-Pregnenolone (OHPREG) (AID 2283434); settings: actives raise or lower the signal
Procedure, shortened: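 H295R cells pre-stimulated 48 h with 10 uM forskolin, then exposed 48 h to chemical in 0.1% DMSO. 17alpha-hydroxypregnenolone in medium quantified by MTBE extraction and HPLC-MS/MS; bidirectional fit versus DMSO, viability checked by MTT.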

[6] = CEETOX_H295R_OHPROG: CeeTox H295R High-throughput Steroidogenesis Assay for OH-Progesterone (OHPROG) (AID 2283435); settings: actives raise or lower the signal
Procedure, shortened: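 H295R human adrenal cells were prestimulated 48 h with 10 uM forskolin, then exposed 48 h to test chemical (0.1% DMSO final). 17alpha-hydroxyprogesterone in medium was measured by HPLC-MS/MS after MTBE extraction; bidirectional fitting vs DMSO.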

[7] = CEETOX_H295R_CORTIC: CeeTox H295R High-throughput Steroidogenesis Assay for Corticosterone (CORTIC) (AID 2283437); settings: actives raise or lower the signal;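 also: corticosterone secreted into medium quantified by mass spectrometry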
Procedure, shortened: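 H295R adrenal cells prestimulated 48 hours with 10 uM forskolin, then exposed 48 hours to chemical in 0.1% DMSO. Corticosterone in medium measured by HPLC-MS/MS after MTBE extraction; MTT viability in the same wells; bidirectional fit versus DMSO.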

[8] = CEETOX_H295R_CORTISOL: CeeTox H295R High-throughput Steroidogenesis Assay for Cortisol (AID 2283438); settings: actives raise or lower the signal;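 also: cortisol secreted into medium quantified by LC-MS/MS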
Procedure, shortened: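 H295R human adrenal cells were prestimulated 48 h with 10 uM forskolin, then exposed 48 h to test chemical (0.1% DMSO final). Medium cortisol was quantified by HPLC-MS/MS after MTBE extraction; bidirectional fitting relative to DMSO baseline.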

[9] = CEETOX_H295R_PROG: CeeTox H295R High-throughput Steroidogenesis Assay for Progesterone (PROG) (AID 2283442); settings: actives raise or lower the signal;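 as to AC50: human H295R adrenal cells primed with 10 µM forskolin before dosing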
Procedure, shortened: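 H295R adrenal cells prestimulated 48 h with 10 uM forskolin, then exposed 48 h to test chemical in 0.1% DMSO. Progesterone in medium quantified by HPLC-MS/MS after MTBE extraction; viability checked by MTT in same wells.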

[10] = read-out: Tumor necrosis factor receptor superfamily member 6 (Homo sapiens) (UniProt P25445); test: LTEA_HepaRG_FAS: Life Technologies and Expression Analysis (LTEA) Assay for Fas cell surface death receptor (FAS) using HepaRG (AID 2283447); settings: mRNA level, 48 h; actives raise or lower the signal
Procedure, shortened: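 Differentiated HepaRG cells in serum-free induction medium were exposed 48 h to 8 half-log concentrations up to 100 uM in 0.5% DMSO, in duplicate. FAS mRNA was measured by qRT-PCR normalised to ACTB, GAPDH and POLR2A; bidirectional fit versus DMSO.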

[11] = read-out: Fatty acid synthase (Homo sapiens) (UniProt P49327); test: LTEA_HepaRG_FASN: Life Technologies and Expression Analysis (LTEA) Assay for Fatty Acid Synthase (FASN) using HepaRG (AID 2283448); settings: mRNA level, 48 h; actives raise or lower the signal
Procedure, shortened: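 Differentiated human HepaRG cells were exposed for 48 h in serum-free induction medium to eight half-log concentrations up to 100 uM in 0.5% DMSO, in duplicate. FASN mRNA was quantified by TaqMan qRT-PCR, normalized to ACTB/GAPDH/POLR2A, and fitted bidirectionally against DMSO.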

[12] = read-out: Cyclin D1 (CCND1), CCND1 (gene 595); test: LTEA_HepaRG_CCND1: Life Technologies and Expression Analysis (LTEA) Assay for Cyclin D1 (CCND1) using HepaRG (AID 2283451); settings: mRNA level, 48 h; actives raise or lower the signal;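 as to AC50: TaqMan qRT-PCR transcript level normalised to ACTB GAPDH and POLR2A housekeeping genes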
Procedure, shortened: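 Differentiated HepaRG cells exposed 48 h in serum-free induction medium to eight half-log concentrations from 100 uM top, 0.5% DMSO, duplicates. CCND1 mRNA measured by Fluidigm TaqMan qRT-PCR, normalised to ACTB, GAPDH, POLR2A; bidirectional fit.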

[13] = read-out: catalase (CAT), CAT (gene 847); test: LTEA_HepaRG_CAT: Life Technologies and Expression Analysis (LTEA) Assay for catalase (CAT) using HepaRG (AID 2283452); settings: mRNA level, 48 h; actives raise or lower the signal;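 as to AC50: TaqMan qRT-PCR signal normalized to ACTB GAPDH and POLR2A housekeeping genes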
Procedure, shortened: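 HepaRG cells in serum-free induction medium, 0.5% DMSO vehicle, exposed 48 h in duplicate over 8 half-log concentrations from 100 uM. CAT mRNA measured by qRT-PCR, normalized to ACTB, GAPDH, POLR2A; bidirectional fit versus DMSO.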

[14] = read-out: flavin-containing dimethylaniline monooxygenases 3 (FMO3), FMO3 (gene 2328); test: LTEA_HepaRG_FMO3: Life Technologies and Expression Analysis (LTEA) Assay for flavin-containing dimethylaniline monooxygenases 3 (FMO3) using HepaRG (AID 2283453); settings: mRNA level, 48 h; actives raise or lower the signal;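 as to AC50: FMO3 transcript by TaqMan qRT-PCR normalized to ACTB GAPDH and POLR2A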
Procedure, shortened: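 HepaRG, 48 h exposure, 8-pt half-log series from 100 uM, 0.5% DMSO vehicle, duplicates; FMO3 transcript by Fluidigm TaqMan qRT-PCR, housekeeping-normalized; gain/loss fit vs DMSO.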

[15] = CEETOX_H295R_DOC: CeeTox H295R High-throughput Steroidogenesis Assay for DOC (AID 2283439); settings: actives raise or lower the signal
Procedure, shortened: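 H295R adrenal cells prestimulated 48 h with 10 uM forskolin, then exposed 48 h to test chemical (0.1% DMSO final). Medium 11-deoxycorticosterone extracted with MTBE, quantified by HPLC-MS/MS; bidirectional fit versus DMSO baseline; MTT viability in same wells.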

[16] = CEETOX_H295R_ESTRADIOL: CeeTox H295R High-throughput Steroidogenesis Assay for Estradiol (AID 2283440); settings: actives raise or lower the signal;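 also: estradiol secreted into medium quantified by LC-MS/MS after dansyl derivatisation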
Procedure, shortened: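 H295R cells pre-stimulated 48 h with 10 uM forskolin, then exposed 48 h to chemical in 0.1% DMSO. Medium estradiol quantified by MTBE extraction, dansyl derivatisation and HPLC-MS/MS; bidirectional fit versus DMSO; MTT viability required >/=70%.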

[17] = CEETOX_H295R_ESTRONE: CeeTox H295R High-throughput Steroidogenesis Assay for Estrone (AID 2283441); settings: actives raise or lower the signal;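 also: estrone secreted into medium measured by LC-MS/MS after dansyl derivatization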
Procedure, shortened: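 H295R cells; 48 h forskolin (10 uM) prestimulation; 48 h compound exposure, 0.1% DMSO final. Medium estrone: MTBE extraction, dansyl derivatization, HPLC-MS/MS. Bidirectional fit vs DMSO.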

[18] = read-out: Cyclin D2 (CCND2), CCND2 (gene 894); test: LTEA_HepaRG_CCND2: Life Technologies and Expression Analysis (LTEA) Assay for Cyclin D2 (CCND2) using HepaRG (AID 2283449); settings: mRNA level, 48 h; actives raise or lower the signal;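 also: CCND2 transcript measured by TaqMan qRT-PCR and normalised to three housekeeping genes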
Procedure, shortened: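 Chemicals in 0.5% DMSO, eight half-log concentrations from 100 uM top, were applied in duplicate for 48 h to human HepaRG cells in serum-free induction medium. CCND2 mRNA by TaqMan qRT-PCR, normalised to ACTB/GAPDH/POLR2A; bidirectional fit versus DMSO.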

[19] = read-out: Cyclin Dependent Kinase Inhibitor 1A (CDKN1A), CDKN1A (gene 1026); test: LTEA_HepaRG_CDKN1A: Life Technologies and Expression Analysis (LTEA) Assay for Cyclin Dependent Kinase Inhibitor 1A (CDKN1A) using HepaRG (AID 2283450); settings: mRNA level, 48 h; actives raise or lower the signal
Procedure, shortened: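 Differentiated HepaRG cells in serum-free induction medium, exposed 48 h in duplicate to eight half-log concentrations up to 100 uM in 0.5% DMSO. mRNA measured by TaqMan qRT-PCR, normalized to ACTB, GAPDH, POLR2A; bidirectional fit versus DMSO.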

Measured: AC50

Fatty acid synthase (Homo sapiens), sequence (P49327 whole entry, looked up): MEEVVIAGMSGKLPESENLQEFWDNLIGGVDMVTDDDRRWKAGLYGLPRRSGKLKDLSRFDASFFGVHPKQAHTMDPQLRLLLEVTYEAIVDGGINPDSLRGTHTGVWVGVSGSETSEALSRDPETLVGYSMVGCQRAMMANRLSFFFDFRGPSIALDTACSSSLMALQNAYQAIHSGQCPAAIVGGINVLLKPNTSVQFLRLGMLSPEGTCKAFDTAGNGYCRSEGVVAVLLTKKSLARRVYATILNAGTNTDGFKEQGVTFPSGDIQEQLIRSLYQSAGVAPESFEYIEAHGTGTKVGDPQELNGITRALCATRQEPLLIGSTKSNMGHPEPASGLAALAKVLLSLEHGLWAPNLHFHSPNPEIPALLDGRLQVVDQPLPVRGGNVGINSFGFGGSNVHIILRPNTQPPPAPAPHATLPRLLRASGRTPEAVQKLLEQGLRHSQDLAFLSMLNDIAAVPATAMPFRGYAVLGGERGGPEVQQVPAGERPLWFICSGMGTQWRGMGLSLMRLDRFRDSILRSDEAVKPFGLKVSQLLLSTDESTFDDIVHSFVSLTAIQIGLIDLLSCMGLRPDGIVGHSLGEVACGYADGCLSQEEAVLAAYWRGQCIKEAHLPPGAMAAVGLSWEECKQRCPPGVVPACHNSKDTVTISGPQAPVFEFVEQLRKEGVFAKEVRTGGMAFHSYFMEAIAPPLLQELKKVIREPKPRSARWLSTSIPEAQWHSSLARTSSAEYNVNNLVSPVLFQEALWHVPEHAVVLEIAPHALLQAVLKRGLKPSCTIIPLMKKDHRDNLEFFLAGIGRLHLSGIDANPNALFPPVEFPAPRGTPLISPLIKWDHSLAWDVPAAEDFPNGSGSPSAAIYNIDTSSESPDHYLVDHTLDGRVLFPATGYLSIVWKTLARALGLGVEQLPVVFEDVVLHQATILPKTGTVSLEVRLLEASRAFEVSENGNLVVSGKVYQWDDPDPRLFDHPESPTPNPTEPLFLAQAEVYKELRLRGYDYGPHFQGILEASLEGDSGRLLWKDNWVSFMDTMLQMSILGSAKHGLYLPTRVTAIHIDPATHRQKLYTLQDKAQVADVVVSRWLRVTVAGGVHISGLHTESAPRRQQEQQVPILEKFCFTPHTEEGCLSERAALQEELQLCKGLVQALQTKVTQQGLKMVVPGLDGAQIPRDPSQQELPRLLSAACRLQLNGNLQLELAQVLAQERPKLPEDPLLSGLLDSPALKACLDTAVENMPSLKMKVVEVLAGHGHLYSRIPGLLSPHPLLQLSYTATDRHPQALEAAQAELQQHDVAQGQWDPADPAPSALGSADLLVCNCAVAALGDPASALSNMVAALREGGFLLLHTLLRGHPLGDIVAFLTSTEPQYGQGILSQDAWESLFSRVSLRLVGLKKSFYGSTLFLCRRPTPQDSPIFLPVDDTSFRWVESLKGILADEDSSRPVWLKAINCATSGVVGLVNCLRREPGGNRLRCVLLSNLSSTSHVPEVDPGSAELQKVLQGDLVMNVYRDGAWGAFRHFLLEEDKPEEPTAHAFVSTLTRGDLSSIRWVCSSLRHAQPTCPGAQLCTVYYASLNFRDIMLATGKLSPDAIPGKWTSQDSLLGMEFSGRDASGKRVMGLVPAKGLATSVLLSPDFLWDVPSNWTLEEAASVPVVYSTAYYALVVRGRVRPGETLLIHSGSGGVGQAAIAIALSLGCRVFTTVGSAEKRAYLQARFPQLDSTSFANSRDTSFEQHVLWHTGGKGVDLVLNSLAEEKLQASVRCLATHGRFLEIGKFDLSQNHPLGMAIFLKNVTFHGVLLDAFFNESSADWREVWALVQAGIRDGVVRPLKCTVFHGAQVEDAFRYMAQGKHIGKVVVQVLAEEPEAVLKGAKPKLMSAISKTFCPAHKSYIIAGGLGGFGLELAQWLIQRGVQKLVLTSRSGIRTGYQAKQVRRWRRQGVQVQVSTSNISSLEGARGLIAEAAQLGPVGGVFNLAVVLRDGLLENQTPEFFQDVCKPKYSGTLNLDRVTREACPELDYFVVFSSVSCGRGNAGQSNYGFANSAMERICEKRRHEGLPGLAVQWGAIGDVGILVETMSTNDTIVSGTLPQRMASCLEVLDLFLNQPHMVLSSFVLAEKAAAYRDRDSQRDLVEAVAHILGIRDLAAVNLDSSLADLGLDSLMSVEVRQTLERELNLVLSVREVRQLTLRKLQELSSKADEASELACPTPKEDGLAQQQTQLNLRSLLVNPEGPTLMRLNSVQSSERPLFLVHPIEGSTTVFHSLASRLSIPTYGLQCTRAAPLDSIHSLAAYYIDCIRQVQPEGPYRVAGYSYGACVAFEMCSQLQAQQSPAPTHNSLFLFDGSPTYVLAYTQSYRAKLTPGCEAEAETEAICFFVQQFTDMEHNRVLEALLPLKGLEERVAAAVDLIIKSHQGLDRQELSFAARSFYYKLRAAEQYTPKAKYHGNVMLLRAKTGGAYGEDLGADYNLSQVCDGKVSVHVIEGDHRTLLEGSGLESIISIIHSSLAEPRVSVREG
Retinoic acid receptor RXR-alpha (Homo sapiens), sequence (P19793 whole entry, looked up, the tested form may be a part): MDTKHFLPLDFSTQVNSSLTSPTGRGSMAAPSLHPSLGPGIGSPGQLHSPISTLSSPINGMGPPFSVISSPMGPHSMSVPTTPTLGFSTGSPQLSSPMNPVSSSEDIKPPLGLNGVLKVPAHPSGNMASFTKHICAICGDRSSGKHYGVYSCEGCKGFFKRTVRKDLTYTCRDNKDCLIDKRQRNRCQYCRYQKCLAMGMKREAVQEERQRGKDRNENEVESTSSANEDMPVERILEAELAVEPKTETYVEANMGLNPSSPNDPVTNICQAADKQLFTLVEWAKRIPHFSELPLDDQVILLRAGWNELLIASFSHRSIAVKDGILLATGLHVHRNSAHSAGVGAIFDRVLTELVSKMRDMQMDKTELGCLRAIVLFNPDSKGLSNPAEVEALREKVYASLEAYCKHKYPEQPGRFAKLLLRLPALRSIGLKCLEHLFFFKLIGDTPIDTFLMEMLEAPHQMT
Peroxisome proliferator-activated receptor gamma (Homo sapiens), sequence (P37231 whole entry, looked up, the tested form may be a part): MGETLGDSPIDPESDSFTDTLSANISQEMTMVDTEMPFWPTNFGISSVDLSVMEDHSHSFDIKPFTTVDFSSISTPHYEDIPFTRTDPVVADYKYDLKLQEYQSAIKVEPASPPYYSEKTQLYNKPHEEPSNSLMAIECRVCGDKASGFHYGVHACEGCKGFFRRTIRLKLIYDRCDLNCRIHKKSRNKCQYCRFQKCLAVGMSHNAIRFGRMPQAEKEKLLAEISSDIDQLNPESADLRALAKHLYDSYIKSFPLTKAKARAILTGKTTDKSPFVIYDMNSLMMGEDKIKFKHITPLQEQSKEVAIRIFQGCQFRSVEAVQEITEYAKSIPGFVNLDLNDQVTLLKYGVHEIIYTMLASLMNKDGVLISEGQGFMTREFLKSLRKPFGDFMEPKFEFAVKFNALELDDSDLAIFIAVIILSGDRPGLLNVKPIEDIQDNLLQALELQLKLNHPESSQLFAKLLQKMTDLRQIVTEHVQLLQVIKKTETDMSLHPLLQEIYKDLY

CC(C)=CCCC(C)=CC=O
active: [7] 78.6 µM | [8] 75 µM
not listed: [15] | [16] | [17] | [18] | [19]
inactive: all other assays above

O=c1[nH]c2ccc(S(=O)CCN3CCC(Cc4ccc(F)cc4)CC3)cc2o1 (stereo not given)
active: [4] 5.59 µM | [5] 3.63 µM | [6] 5.68 µM | [7] 1.56 µM | [8] 6.88 µM | [13] 67.3 µM | [14] 72.9 µM
inactive: all other assays above

CC(C)CCCCCCCOC(=O)CCCCC(=O)OCCCCCCCC(C)C
inactive: [1] | [2] | [3] | [10] | [11] | [18] | [19] | [12] | [13] | [14]

CCC(C)(C)C(=O)O[C@H]1C[C@@H](C)C=C2C=C[C@H](C)[C@H](CC[C@@H]3C[C@@H](O)CC(=O)O3)[C@H]21
active: [4] 0.338 µM | [6] 0.809 µM | [15] 0.581 µM | [9] 0.24 µM | [11] 10.9 µM
inactive: all other assays above

CC(C)(O)c1coc(S(=O)(=O)NC(=O)Nc2c3c(cc4c2CCC4)CCC3)c1
active: [6] 10.4 µM | [15] 25.2 µM | [9] 19.4 µM
not listed: [16] | [17] | [19]
inactive: all other assays above

C[C@](N)(Cc1ccc(O)c(O)c1)C(=O)O
inactive: [1] | [2] | [3] | [9] | [10] | [11] | [18] | [12] | [13] | [14]

CC[C@H]1CC[C@H](NCc2cc3c(cc2OC)[C@H]2C[C@H]2C(=O)N3C)[C@H](c2ccccc2)N1
active: [16] 6.19 µM | [17] 7.37 µM | [11] 57.7 µM
inactive: all other assays above

COc1ccc(-n2nc(C(F)F)cc2-c2ccc(S(C)=O)cc2)cc1 (stereo not given)
not listed: [16] | [17] | [19]
inactive: all other assays above

CCCCCCCCCCCCCCCO
active: [9] 14.8 µM
not listed: [4] | [7] | [8] | [15] | [16] | [17]
inactive: all other assays above

CN(C)c1ccc(Cc2ccc(N(C)C)cc2)cc1
active: [9] 3.81 µM | [10] 50 µM | [14] 83.1 µM
not listed: [7] | [16] | [17] | [19]
inactive: all other assays above

CCOC(=O)c1ccc(C2CCC(NC[C@H](O)COc3ccc(O)c(NS(C)(=O)=O)c3)CC2)cc1 (stereo not given in full)
active: [1] 10.4 µM | [4] 2.78 µM | [5] 2.95 µM | [6] 5.6 µM | [7] 9.35 µM | [15] 2.84 µM | [9] 2.61 µM
not listed: [16] | [17]
inactive: all other assays above

CC(C)c1cccc(C(C)C)c1N1C(=O)c2ccc(O)cc2C1=O
active: [5] 32.5 µM | [6] 31.7 µM | [8] 27.1 µM | [15] 16.7 µM | [9] 86.5 µM | [11] 82.1 µM | [12] 82.4 µM | [14] 84.1 µM
inactive: [1] | [2] | [3] | [7] | [10] | [18] | [19] | [13]

Cn1c(=O)cc(Oc2ccc(F)cc2F)c2cnc(NCC(C)(C)O)nc21
active: [4] 8.38 µM | [12] 17 µM
inactive: all other assays above

Nc1ccc(Nc2ccccc2)cc1
active: [5] 83.7 µM | [6] 13.9 µM | [8] 65.8 µM | [15] 4.03 µM | [14] 50 µM
not listed: [16] | [17]
inactive: all other assays above
